Experimental data from PubChem BioAssay (EPA / NIEHS).
Where “and” joins values, the source holds several entries; their conditions need not be identical. Equal entries are not always repeated. Records with an inconclusive call do not appear. Some compounds were tested as several samples or in several runs, with calls that do not always agree. Calls of active or inactive are those of the source. Rule for the calls, unless noted: active = hit-call score of the fitted dose curve at least 0.9, where 1 is the maximum; inactive = score below 0.9.

What was measured:
[1] = CCTE_Shafer_MEA_dev_burst_rate: CCTE's Neural Network Formation Assay for Burst Rate, Shafer Lab (AID 2284042);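 for AC50: potency for loss of burst rate below DMSO control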
Procedure, shortened: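 Primary rat cortical neurons on PEI-coated 48-well MEA plates (laminin added with cells at plating) (16 electrodes/well), exposed from plating to day 12, dosing renewed at DIV 5 and 9. Burst rate averaged over active electrodes, recorded DIV 5, 7, 9, 12, summarized as AUC; loss versus DMSO.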

[2] = CCTE_Shafer_MEA_dev_bursting_electrodes_number: CCTE's Neural Network Formation Assay for Number of Bursting Electrodes, Shafer Lab (AID 2284043; active = hit-call score of the fitted dose curve at least 0.9, where 1 is the maximum;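 for AC50: potency is for loss of bursting electrodes relative to DMSO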)
Procedure, shortened: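 Primary rat cortical neurons plated on 16-electrode MEA wells, exposed from day 0 with compound renewed at DIV 5 and 9. Electrodes bursting ≥1 burst per 2 min counted on days 5, 7, 9 and 12; trapezoidal AUC across days, fitted for loss versus DMSO.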

[3] = CCTE_Shafer_MEA_dev_interburst_interval_mean: CCTE's Neural Network Formation Assay for Mean Interburst Interval, Shafer Lab (AID 2284046);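 note: well-mean interburst interval of bursting electrodes as AUC over four recording days; curve fitted for decrease in interburst interval relative to DMSO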
Procedure, shortened: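 Recordings on days 5, 7, 9 and 12 give well-mean interburst interval across actively bursting electrodes, summarized as area under the curve. Cultures: rat cortical neurons, continuous exposure from day 0, compound renewed at feeds; decrease analyzed versus DMSO.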

[4] = CCTE_Shafer_MEA_dev_inter_network_spike_interval_mean: CCTE's Neural Network Formation Assay for Mean Inter-network Spike Interval, Shafer Lab (AID 2284047);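 for AC50: potency for a decrease in mean inter-network spike interval below DMSO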
Procedure, shortened: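 Primary rat cortical neurons on 16-electrode MEA wells, exposed from plating day 0 through DIV 12, compound renewed at DIV 5 and 9 media changes. Mean interval between network-spike peaks recorded DIV 5, 7, 9, 12; collapsed as trapezoidal AUC, fitted downward versus DMSO.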

[5] = CCTE_Shafer_MEA_dev_network_spike_number: CCTE's Neural Network Formation Assay for Number of Network Spikes, Shafer Lab (AID 2284048);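 for AC50: fit as a loss of signal meaning fewer network spikes than DMSO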
Procedure, shortened: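 Primary rat cortical neurons on PEI/laminin 48-well MEA plates, dosed from plating day 0 for 12 days, renewed at DIV 5 and 9. Network spike counts recorded DIV 5, 7, 9, 12, collapsed as trapezoidal AUC; DMSO baseline.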

[6] = CCTE_Shafer_MEA_dev_network_spike_peak: CCTE's Neural Network Formation Assay for Mean Number of Electrodes in Network Spike, Shafer Lab (AID 2284049);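 for AC50: fitted for loss of signal meaning fewer electrodes in network spikes than DMSO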
Procedure, shortened: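 Network-spike peak electrode count from recordings on days 5, 7, 9 and 12 was combined as trapezoidal area under the curve. Rat cortical cultures were treated continuously from plating, with compound renewed at each feed (DIV 5, 9); fits versus DMSO.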

[7] = CCTE_Shafer_MEA_dev_spike_duration_mean: CCTE's Neural Network Formation Assay for Mean Spike Duration, Shafer Lab (AID 2284051);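 note: mean network spike duration pooled as area under curve over DIV 5 to 12 recordings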;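 for AC50: potency for a decrease in mean network spike duration versus DMSO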
Procedure, shortened: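 Primary rat cortical neurons on 16-electrode MEA wells (PEI-coated, laminin in plating drop), exposed from plating through DIV 12 with compound renewed at DIV 5 and 9. Mean network-spike duration recorded DIV 5, 7, 9, 12; trapezoidal AUC across days, DMSO baseline.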

[8] = CCTE_Shafer_MEA_dev_network_spike_duration_std: CCTE's Neural Network Formation Assay for Standard Deviation of Network Spike Duration, Shafer Lab (AID 2284052);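 note: area under curve of spike duration SD across recording days 5 to 12; hits are decreases in network spike duration SD versus DMSO vehicle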
Procedure, shortened: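 Primary rat cortical neurons on PEI-coated 16-electrode MEA wells, exposed from plating day 0 through day 12 with compound renewed at DIV 5 and 9. Network spike duration SD recorded on days 5, 7, 9, 12, collapsed as trapezoidal AUC; loss-of-signal fit versus DMSO.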

[9] = CCTE_Shafer_MEA_dev_per_network_spike_spike_number_mean: CCTE's Neural Network Formation Assay for Mean Number of Spikes in a Network Spike, Shafer Lab (AID 2284053);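 for AC50: fitted as decrease in spikes per network spike relative to DMSO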
Procedure, shortened: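 Primary rat cortical neurons on 48-well, 16-electrode MEA plates were exposed from plating to DIV 12, with dosing renewed on DIV 5 and 9. Spikes per network spike (0.05 s peak window) were recorded on DIV 5, 7, 9 and 12 and collapsed as trapezoidal AUC versus DMSO.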

[10] = CCTE_Shafer_MEA_dev_per_network_spike_spike_percent: CCTE's Neural Network Formation Assay for Percent of Spikes in a Network Spike, Shafer Lab (AID 2284054)
Procedure, shortened: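 Rat primary cortical neurons were grown on 48-well MEA plates (16 electrodes/well), exposed from plating day 0 through day 12, with treatment renewed on DIV 5 and 9. Percent of spikes within 0.05 s network-spike peaks was measured, summarised as AUC across days 5, 7, 9, 12.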

[11] = CCTE_Shafer_MEA_dev_LDH: CCTE's Lactate Dehydrogenase Assay for Cytotoxicity in the Neural Network Formation Assay, Shafer Lab (AID 2284068; active = hit-call score of the fitted dose curve at least 0.9, where 1 is the maximum;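 note: exposure for twelve days from plating with re-dosing on DIV 5 and 9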)
Procedure, shortened: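 Primary rat cortical neurons were plated on PEI/laminin MEA plates and exposed from day 0 for twelve days, with compound renewed at DIV 5 and 9. Cytotoxicity was determined by spectrophotometric LDH assay relative to DMSO.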

[12] = CCTE_Shafer_MEA_dev_mutual_information_norm: CCTE's Neural Network Formation Assay for Mutual Information Normalization, Shafer Lab (AID 2284091);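 for AC50: mutual information between electrodes summarised as area under curve across four recording days; potency is for a decrease in mutual information relative to DMSO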
Procedure, shortened: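 Primary rat cortical neurons on PEI-coated 48-well MEA plates, 1.5 x 10^5 cells/well, exposed from day 0 through day 12 with re-dosing at DIV 5 and 9. Mutual information between electrodes recorded days 5, 7, 9, 12; trapezoidal AUC, loss-of-signal fit versus DMSO.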

[13] = CCTE_Shafer_MEA_dev_correlation_coefficient_mean: CCTE's Neural Network Formation Assay for Mean Correlation Coefficient, Shafer Lab (AID 2284093);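 for AC50: well mean pairwise spike train correlation integrated as AUC over recording days 5 to 12; potency fitted for loss of correlation relative to DMSO vehicle wells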
Procedure, shortened: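 Spontaneous activity recorded on days 5, 7, 9 and 12 post-plating; pairwise spike correlations are averaged across active electrodes and collapsed to an area-under-curve. Rat cortical cultures are dosed from plating through 12 days, with compound renewed at media changes.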

[14] = UKN2_HCS_IMR90_neural_migration: University of Konstanz (UKN) Leist Lab Neural Crest Cell Migration Assay in human induced IMR90 Pluripotent Stem Cells (UKN2) (AID 2284204); details: actives raise or lower the signal
Procedure, shortened: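 iPSC-derived IMR90 neural crest cells seeded around stoppers on PLO/laminin/fibronectin; migration started in N2-S medium with EGF/FGF, compounds added after 24 h for 24 h. Migration into cell-free area imaged after calcein-AM/Hoechst staining; bidirectional fit versus DMSO.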

[15] = CCTE_Shafer_MEA_acute_LDH: CCTE's Lactate Dehydrogenase Assay for Cytotoxicity in the Neural Acute Assay, Shafer Lab (AID 2284086; active = hit-call score of the fitted dose curve at least 0.9, where 1 is the maximum;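 note: active means LDH release rises above DMSO vehicle level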)
Procedure, shortened: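 Primary rat cortical neurons on 48-well MEA plates, treated on day 13 or 15 post-plating. After the 40-min recording with compound, medium LDH release was read by absorbance at 490 nm. Gain of signal was fitted against DMSO negative control.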

[16] = UKN5_HCS_SBAD2_cell_viability: Viability Assessment in the University of Konstanz (UKN) Leist Lab Neurite Outgrowth Assay in human iPSC-derived immature Dorsal Root Ganglia Neurons (UKN5) (AID 2284056)
Procedure, shortened: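 iPSC-derived immature peripheral neurons (SBAD2) seeded on Matrigel with CHIR99021, SU5402 and DAPT, dosed 1 h later for 24 h. Viability from Hoechst H-33342 and calcein-AM live staining, high-content imaging; bidirectional fit versus DMSO.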

[17] = UKN5_HCS_SBAD2_neurite_outgrowth: University of Konstanz (UKN) Leist Lab Neurite Outgrowth Assay in human iPSC-derived immature Dorsal Root Ganglia Neurons (UKN5) (AID 2284070); details: actives raise or lower the signal
Procedure, shortened: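 Human iPSC-derived immature DRG neurons (SBAD2) on Matrigel with CHIR99021 (1.5 uM), SU5402 (5 uM), DAPT (5 uM); compounds added 1 h post-seeding for 24 h. Calcein-AM neurite area imaged; bidirectional fit vs DMSO.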

[18] = CCTE_Shafer_MEA_acute_AB: CCTE's Alamar Blue Assay for Cytotoxicity in the Neural Acute Assay, Shafer Lab (AID 2284069; active = hit-call score of the fitted dose curve at least 0.9, where 1 is the maximum;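 note: active compounds lower the viability signal compared with DMSO wells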)
Procedure, shortened: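 Primary rat cortical neurons on MEA plates, exposed acutely after baseline recording on day 13 or 15 post-plating. Viability by CellTiter Blue resazurin reduction (1:6 reagent dilution), fluorescence 544/590 nm; loss of signal versus DMSO.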

[19] = system: DIO2 (gene 1734); test: CCTE_GLTED_hDIO2: CCTE's human Deiodinase 2 (DIO2) Inhibition Assay, Great Lakes Toxicology and Ecology Division (GLTED) Lab (AID 2284050; active = hit-call score of the fitted dose curve at least 0.9, where 1 is the maximum)
Procedure, shortened: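 Cell-free human DIO2 enzyme was incubated with test chemical for 3 h; iodide liberated from substrate was then quantified by the Sandell-Kolthoff reaction (absorbance), run in triplicate. Loss of signal versus DMSO baseline indicated inhibition.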

[20] = system: DIO3 (gene 1735); test: CCTE_GLTED_hDIO3: CCTE's human Deiodinase 3 (DIO3) Inhibition Assay, Great Lakes Toxicology and Ecology Division (GLTED) Lab (AID 2284055; active = hit-call score of the fitted dose curve at least 0.9, where 1 is the maximum;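 for AC50: potency is for inhibition seen as loss of released iodide signal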)
Procedure, shortened: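 Cell-free assay with human DIO3 enzyme produced by adenovirus expression; enzyme incubated with test chemical for 3 hours. Liberated iodide then measured by Sandell-Kolthoff absorbance; loss of signal versus DMSO baseline indicates inhibition, run in triplicate.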

Measured: AC50

CCOc1ccc(C(C)(C)COCc2cccc(Oc3ccccc3)c2)cc1
active: [2] 8.06 µM | [3] 18 µM | [6] 6540 nM | [7] 4.41 µM | [9] 10 µM | [10] 10 µM | [11] 15.2 µM | [12] 3.09 µM | [13] 10 µM
inactive: [1] | [4] | [5] | [8]

O=C(O)C(F)(OC(F)(F)C(F)(F)C(F)(F)F)C(F)(F)F (stereo not drawn)
inactive: [1] | [2] | [3] | [4] | [5] | [6] | [7] | [8] | [9] | [10] | [11] | [12] | [13] | [14]
active: [1] 11.7 µM | [5] 402 nM

CC(C)(C)c1ccccc1OP(=O)(Oc1ccccc1)Oc1ccccc1
inactive: [1] | [3] | [4] | [5] | [6] | [7] | [8] | [9] | [10] | [15] | [12] | [13]
active: [2] 16.4 µM and 26.8 µM | [6] 22900 nM | [7] 25.7 µM | [9] 25.4 µM | [10] 15 µM | [11] 15.5 µM and 26 µM | [13] 24.4 µM

OCC(F)(F)OC(F)(F)C(F)(F)OC(F)(F)C(F)(F)OC(F)(F)F
active: [6] 818 nM
not listed: [14] | [15] | [16] | [17] | [18] | [19] | [20]
inactive: all other assays above

CCCCC(CC)COC(=O)c1c(Br)c(Br)c(Br)c(Br)c1C(=O)OCC(CC)CCCC (stereo not drawn)
active: [6] 330 nM
not listed: [14] | [15] | [16] | [17] | [18] | [19] | [20]
inactive: all other assays above

CCOP(=S)(OCC)SCSCC
active: [2] 76.1 µM and 23.1 µM | [3] 50 µM | [6] 74.9 µM and 26.4 µM | [7] 72.3 µM | [9] 50 µM and 12.1 µM | [10] 92 µM | [11] 33.7 µM | [12] 4.04 µM | [13] 74.5 µM and 13 µM
inactive: [1] | [3] | [4] | [5] | [7] | [8] | [10] | [11] | [12] | [14]

CO/N=C(/C(=O)OC)c1ccccc1COc1ccccc1C
active: [1] 0.403 µM | [2] 0.857 µM | [3] 0.939 µM | [4] 712 nM | [5] 474 nM | [6] 567 nM | [7] 0.688 µM | [8] 312 nM | [9] 0.518 µM | [10] 0.902 µM | [11] 0.811 µM | [12] 0.454 µM | [13] 0.765 µM
inactive: [14]

O=S1(=O)OCC2C(CO1)C1(Cl)C(Cl)=C(Cl)C2(Cl)C1(Cl)Cl (stereo not drawn)
inactive: [16] | [17]

O=C(O)C=CC(F)(C(F)(F)F)C(F)(F)F
inactive: [1] | [3] | [4] | [5] | [6] | [7] | [8] | [9] | [10] | [12] | [13]

c1ccc2c(c1)Nc1ccccc1S2
inactive: [18]

COP(=O)(CCC(=O)NCO)OC
inactive: [15]

O=C(O)C(F)(F)OC(F)(F)C(F)(F)OC(F)(F)F
inactive: [1] | [3] | [4] | [5] | [6] | [7] | [8] | [9] | [10] | [12]
active: [13] 3.78 µM

Cc1ccc(N)cc1N
inactive: [15]

CCCCCCCc1ccc(O)cc1
active: [19] 136 µM | [20] 81.2 µM

Nc1ccc2ccccc2c1
inactive: [15]

COCCOCCO
inactive: [18] | [15]

[N-]=[N+]=[N-]
inactive: [18] | [15]

CC1(C)CN=C(NN=C(/C=C/c2ccc(C(F)(F)F)cc2)/C=C/c2ccc(C(F)(F)F)cc2)NC1
active: [19] 18.8 µM
inactive: [20]

COC(=O)C(F)(F)C(F)(F)OC(F)(C(F)(F)F)C(F)(F)OC(F)=C(F)F (stereo not drawn)
active: [19] 18.2 µM | [20] 3.1 µM

CCNc1nc(Cl)nc(NC(C)(C)C)n1
active: [20] 11.4 µM
inactive: [19]

O=c1ssc(Cl)c1Cl
active: [19] 13.8 µM | [20] 3.57 µM

O=C(O)C1C(C(=O)O)C2(Cl)C(Cl)=C(Cl)C1(Cl)C2(Cl)Cl (stereo not drawn)
not listed: [2] | [14] | [15] | [16] | [17] | [19] | [20]
inactive: all other assays above

CCC1(c2ccccc2)C(=O)N=C(O)NC1=O (stereo not drawn)
not listed: [2] | [14] | [15] | [16] | [17] | [19] | [20]
inactive: all other assays above

CCOP(=S)(Oc1ccc([N+](=O)[O-])cc1)c1ccccc1 (stereo not drawn)
inactive: [18] | [15]

CC(Cl)(Cl)C(=O)O
inactive: [18] | [15]

O=S(=O)(F)C(F)(F)C(F)(F)C(F)(F)C(F)(F)C(F)(F)C(F)(F)C(F)(F)C(F)(F)F
active: [20] 28.4 µM

ClC(Cl)(Cl)c1ccccc1
inactive: [18] | [15]

CCC(C)(C)c1ccc(O)cc1
inactive: [18]
